In PubChem BioAssay (EPA / NIEHS):
Calls of active or inactive are those of the source. The calls were made as follows: active = hit-call score of the fitted dose curve at least 0.9, where 1 is the maximum; inactive = score below 0.9.

What was measured:
Details in all cases: mRNA level, 48 h; actives raise or lower the signal
[1] = read-out: ATP-citrate lyase (ACLY), ACLY (gene 47); experiment: LTEA_HepaRG_ACLY: Life Technologies and Expression Analysis (LTEA) Assay for ATP-citrate lyase (ACLY) using HepaRG (AID 2283466)
Procedure, shortened: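 ACLY expression changes in human HepaRG liver cells are quantified by qRT-PCR after 48 h exposure to test chemicals (maximum 100 uM, half-log steps). Values are fitted in both directions relative to 0.5% DMSO vehicle.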

[2] = read-out: Peroxisomal acyl-coenzyme A oxidase 1 (ACOX1) gene, ACOX1 (gene 51); experiment: LTEA_HepaRG_ACOX1: Life Technologies and Expression Analysis (LTEA) Assay for Peroxisomal acyl-coenzyme A oxidase 1 (ACOX1) gene using HepaRG (AID 2283467)
Procedure, shortened: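 Human HepaRG hepatic cultures, 48 h treatment with test chemicals up to 100 uM. ACOX1 expression read by qRT-PCR relative to 0.5% DMSO vehicle.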

[3] = read-out: Alkaline Phosphatase, Placental (ALPP) gene, ALPP (gene 250); experiment: LTEA_HepaRG_ALPP: Life Technologies and Expression Analysis (LTEA) Assay for Alkaline Phosphatase, Placental (ALPP) gene using HepaRG (AID 2283468);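 as to AC50: differentiated human HepaRG liver cells in serum-free induction medium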
Procedure, shortened: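 ALPP transcript level, measured by qRT-PCR and normalized to three housekeeping genes (ACTB, GAPDH, POLR2A), after 48 h dosing of differentiated HepaRG in serum-free induction medium. Top concentration 100 uM with half-log dilutions (8 points, 0.5% DMSO, duplicates); bidirectional fitting relative to DMSO.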

[4] = read-out: Bcl-2 (BAD) gene, BAD (gene 572); experiment: LTEA_HepaRG_BAD: Life Technologies and Expression Analysis (LTEA) Assay for Bcl-2 (BAD) gene using HepaRG (AID 2283469)
Procedure, shortened: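 Activity values reflect up- or down-regulation of BAD mRNA in human HepaRG hepatic cells treated 48 h in serum-free medium, with eight-point half-log dosing capped at 100 uM and 0.5% DMSO vehicle.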

[5] = read-out: adenosine kinase (ADK) gene, ADK (gene 132); experiment: LTEA_HepaRG_ADK: Life Technologies and Expression Analysis (LTEA) Assay for adenosine kinase (ADK) gene using HepaRG (AID 2283471)
Procedure, shortened: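 ADK expression quantified by qRT-PCR, normalised to three housekeeping genes, after 48 h exposure of HepaRG cells to eight concentrations (top 100 uM, half-log steps, duplicate, 0.5% DMSO). Up- or down-regulation fitted relative to vehicle.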

[6] = read-out: Alpha-fetoprotein (AFP) gene, AFP (gene 174); experiment: LTEA_HepaRG_AFP: Life Technologies and Expression Analysis (LTEA) Assay for Alpha-fetoprotein (AFP) gene using HepaRG (AID 2283472)
Procedure, shortened: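 qRT-PCR (Fluidigm TaqMan) readout of AFP transcript, normalized to three housekeeping genes, fitted bidirectionally against 0.5% DMSO baseline. HepaRG cells received chemicals for 48 h in serum-free induction medium, top concentration 100 uM, half-log steps.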

BCL2L11 (gene 10018) = experiment: LTEA_HepaRG_BCL2L11: Life Technologies and Expression Analysis (LTEA) Assay for Bcl-2 (BCL2L11) gene using HepaRG (AID 2283473)
Procedure, shortened: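 BCL2L11 transcript levels are measured by Fluidigm qRT-PCR, normalized to three housekeeping genes. HepaRG cultures were plated 48 h, then treated 48 h with test chemical (top 100 uM, half-log, 0.5% DMSO vehicle); curves were fitted bidirectionally against DMSO.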

[7] = read-out: Apolipoprotein A-V (APOA5) gene, APOA5 (gene 116519); experiment: LTEA_HepaRG_APOA5: Life Technologies and Expression Analysis (LTEA) Assay for Apolipoprotein A-V (APOA5) gene using HepaRG (AID 2283474)
Procedure, shortened: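 APOA5 transcript levels were quantified by qRT-PCR, normalized to three housekeeping genes, after 48 h chemical treatment of HepaRG cells (8 points, 100 uM maximum, half-log steps, 0.5% DMSO). Curves fitted in both directions against vehicle.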

[8] = read-out: Bcl-2 (BID) gene, BID (gene 637); experiment: LTEA_HepaRG_BID: Life Technologies and Expression Analysis (LTEA) Assay for Bcl-2 (BID) gene using HepaRG (AID 2283476)
Procedure, shortened: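 HepaRG, 48 h exposure, 8-pt half-log series, top 100 uM, 0.5% DMSO vehicle, duplicates. Readout: BID mRNA by TaqMan qRT-PCR; housekeeping-normalized; bidirectional curve fit vs DMSO baseline.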

Caspase-3 (Homo sapiens) = Caspase-3 (Homo sapiens) (UniProt P42574); experiment: LTEA_HepaRG_CASP3: Life Technologies and Expression Analysis (LTEA) Assay for cysteine-aspartic acid protease (CASP3) using HepaRG (AID 2283477)
Sequence of Caspase-3 (Homo sapiens) (P42574 whole entry, looked up): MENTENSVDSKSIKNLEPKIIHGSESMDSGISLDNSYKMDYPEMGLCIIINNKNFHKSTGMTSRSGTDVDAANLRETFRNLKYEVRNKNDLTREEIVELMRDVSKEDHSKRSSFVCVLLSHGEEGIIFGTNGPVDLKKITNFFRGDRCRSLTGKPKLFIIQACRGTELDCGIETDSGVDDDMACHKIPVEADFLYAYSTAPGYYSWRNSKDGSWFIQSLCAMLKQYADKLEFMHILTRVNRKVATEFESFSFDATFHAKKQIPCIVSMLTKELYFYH
Procedure, shortened: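 Expression of CASP3 was quantified by TaqMan qRT-PCR against three housekeeping genes (ACTB, GAPDH, POLR2A), bidirectionally versus 0.5% DMSO. HepaRG cultures received compounds in duplicate, top 100 uM with half-log steps, for 48 h in serum-free induction medium.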

[9] = read-out: cysteine-aspartic acid protease (CASP8), CASP8 (gene 841); experiment: LTEA_HepaRG_CASP8: Life Technologies and Expression Analysis (LTEA) Assay for cysteine-aspartic acid protease (CASP8) using HepaRG (AID 2283480)
Procedure, shortened: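 Concentration-response in duplicate up to 100 uM (half-log steps, 0.5% DMSO) on differentiated HepaRG cultures for 48 h. Expression change of CASP8 mRNA is determined by TaqMan qRT-PCR with housekeeping-gene normalization.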

[10] = read-out: Cytochrome P450 2C19 (Homo sapiens) (UniProt P33261); experiment: LTEA_HepaRG_CYP2C19: Life Technologies and Expression Analysis (LTEA) Assay for CYP2C19 using HepaRG (AID 2283482)
Procedure, shortened: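 CYP2C19 transcript levels by qRT-PCR, normalized to three housekeeping genes, in HepaRG cells after 48 h chemical exposure. Eight-point half-log series topping at 100 uM, 0.5% DMSO vehicle. Increases and decreases both fitted against DMSO.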

CYP2C8 (gene 1558) = experiment: LTEA_HepaRG_CYP2C8: Life Technologies and Expression Analysis (LTEA) Assay for CYP2C8 using HepaRG (AID 2283483)
Procedure, shortened: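 This is a transcriptional endpoint in HepaRG cultures: 48 h exposure, highest concentration 100 uM. CYP2C8 mRNA is quantified by TaqMan qRT-PCR.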

CYP2C9 (gene 1559) = experiment: LTEA_HepaRG_CYP2C9: Life Technologies and Expression Analysis (LTEA) Assay for CYP2C9 using HepaRG (AID 2283484)
Procedure, shortened: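 Eight-point concentration-response (highest 100 uM, half-log dilutions) in HepaRG cells for 48 h; CYP2C9 expression by qRT-PCR normalized to ACTB, GAPDH, POLR2A. Bidirectional fit, DMSO baseline.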

CYP2E1 (gene 1571) = experiment: LTEA_HepaRG_CYP2E1: Life Technologies and Expression Analysis (LTEA) Assay for CYP2E1 using HepaRG (AID 2283485)
Procedure, shortened: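 CYP2E1 transcript was measured by TaqMan qRT-PCR in human HepaRG cultures after 48 h chemical exposure (top 100 uM, half-log steps, 0.5% DMSO vehicle). Housekeeping-gene normalization; gain or loss fitted relative to DMSO baseline.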

[11] = read-out: Apoptosis regulator Bcl-2 (Homo sapiens) (UniProt P10415); experiment: LTEA_HepaRG_BCL2: Life Technologies and Expression Analysis (LTEA) Assay for Bcl-2 gene using HepaRG (AID 2283475);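 also: BCL2 transcript by TaqMan qRT-PCR normalised to ACTB GAPDH and POLR2A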
Procedure, shortened: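 qRT-PCR read-out (Fluidigm TaqMan) of BCL2 transcript, normalised to three housekeeping genes, after 48 h chemical exposure of HepaRG cells; 8-point half-log series, top 100 uM, 0.5% DMSO vehicle. Gain or loss of signal fitted relative to DMSO baseline.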

[12] = read-out: Cytochrome P450 (CYP24A1), CYP24A1 (gene 1591); experiment: LTEA_HepaRG_CYP24A1: Life Technologies and Expression Analysis (LTEA) Assay for Cytochrome P450 (CYP24A1) using HepaRG (AID 2283478)
Procedure, shortened: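 mRNA of CYP24A1 quantified by TaqMan qRT-PCR (ACTB/GAPDH/POLR2A normalization) after 48 h chemical exposure of HepaRG cells, top concentration 100 uM, half-log steps, 0.5% DMSO vehicle, duplicates. Curves fitted bidirectionally against DMSO baseline.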

[13] = read-out: Cytochrome P450 (CYP1A2), CYP1A2 (gene 1544); experiment: LTEA_HepaRG_CYP1A2: Life Technologies and Expression Analysis (LTEA) Assay for Cytochrome P450 (CYP1A2) using HepaRG (AID 2283479)
Procedure, shortened: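 CYP1A2 transcript measured by TaqMan qRT-PCR against three housekeeping genes after 48-hour chemical exposure of HepaRG cells. Eight-point half-log series topping at 100 uM in 0.5% DMSO, duplicates; gain or loss fitted relative to vehicle.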

[14] = read-out: Cytochrome P450 (CYP2B6), CYP2B6 (gene 1555); experiment: LTEA_HepaRG_CYP2B6: Life Technologies and Expression Analysis (LTEA) Assay for Cytochrome P450 (CYP2B6) using HepaRG (AID 2283481)
Procedure, shortened: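 CYP2B6 transcript level quantified by qRT-PCR against three housekeeping genes, fitted bidirectionally relative to DMSO. HepaRG cultures received chemicals for 48 h, 8-point half-log series from 100 uM in 0.5% DMSO, duplicate wells, serum-free induction medium.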

Measured: AC50

Sequence of Cytochrome P450 2C19 (Homo sapiens) (P33261 whole entry, looked up): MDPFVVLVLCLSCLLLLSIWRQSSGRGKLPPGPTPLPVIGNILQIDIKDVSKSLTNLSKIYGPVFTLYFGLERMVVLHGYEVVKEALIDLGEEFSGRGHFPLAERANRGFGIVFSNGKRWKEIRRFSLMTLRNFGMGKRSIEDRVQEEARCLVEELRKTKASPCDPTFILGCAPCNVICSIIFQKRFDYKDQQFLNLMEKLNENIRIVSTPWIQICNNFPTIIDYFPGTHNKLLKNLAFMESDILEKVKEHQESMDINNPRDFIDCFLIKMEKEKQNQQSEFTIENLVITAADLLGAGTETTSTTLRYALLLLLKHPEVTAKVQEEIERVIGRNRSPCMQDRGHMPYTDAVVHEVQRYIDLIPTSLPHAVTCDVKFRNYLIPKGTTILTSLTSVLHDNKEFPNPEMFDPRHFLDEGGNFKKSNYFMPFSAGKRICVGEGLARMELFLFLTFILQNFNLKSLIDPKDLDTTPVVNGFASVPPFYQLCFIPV
Sequence of Apoptosis regulator Bcl-2 (Homo sapiens) (P10415 whole entry, looked up): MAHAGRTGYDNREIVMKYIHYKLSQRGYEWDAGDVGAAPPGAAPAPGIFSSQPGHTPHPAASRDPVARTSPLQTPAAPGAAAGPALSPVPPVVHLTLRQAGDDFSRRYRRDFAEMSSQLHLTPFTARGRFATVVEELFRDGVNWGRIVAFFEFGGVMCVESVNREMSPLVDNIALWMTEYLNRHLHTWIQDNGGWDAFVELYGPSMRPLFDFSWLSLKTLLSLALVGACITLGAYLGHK

N#Cc1c[nH]cc1-c1cccc2c1OC(F)(F)O2
active: [3] 10 µM | [6] 73.3 µM | BCL2L11 (gene 10018) 20.9 µM | [10] 93.5 µM | CYP2C9 (gene 1559) 50 µM | CYP2E1 (gene 1571) 76 µM
not listed: [11] | [12] | [13] | [14]
inactive: all other assays above

COCC(=O)N(c1c(C)cccc1C)C(C)C(=O)OC (stereo not drawn)
active: [14] 1.23 µM | [10] 3.91 µM | CYP2E1 (gene 1571) 50 µM
not listed: BCL2L11 (gene 10018) | [8]
inactive: all other assays above

COC(=O)NS(=O)(=O)c1ccc(N)cc1
not listed: [12] | [13] | [14]
inactive: all other assays above
